Inconclusive results are not listed. The source made the active and inactive calls. Unless noted, calls follow the shape of the dose curve; as a rule, active = well fitted curve in the direction sought with a large enough effect in the repeat runs; inconclusive = weak or mixed curves; inactive = no such curve, though single readings can be large; an effect the other way counts as inactive or inconclusive. Non-standard residues stand in square brackets, D forms with d. Residues, ends and D or L forms follow the SMILES beside them. *: point of attachment. Sta = CC(C)C[C@H](N)[C@@H](O)CC(=O)O; Isovaleryl = CC(C)CC(=O)*
Legend:
[1] = qHTS assay for small molecule agonists of the p53 signaling pathway (AID 651631; calls by dose curve; also: nearly all actives have a fitted effect of over 15% in size)
Method in brief: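 p53RE-bla HCT-116 cells; compounds 16 h, 37 °C; LiveBLAzer B/G FRET substrate 2 h RT; fluorescence intensity read-out, qHTS format.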

[2] = qHTS assay for small molecules that induce genotoxicity in human embryonic kidney cells expressing luciferase-tagged ATAD5 (AID 651632); also: nearly all actives have a fitted effect of over 15% in size
Method in brief: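 Cells were seeded at 2,000 per well, dosed with compound, and incubated 16 hr at 37C in 5% CO2. Luciferase activity was then quantified after a 30 min room-temperature incubation with Amplite.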

[3] = qHTS assay for small molecule agonists of the p53 signaling pathway - cell viability (AID 651633; calls by dose curve;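 also: p53RE-bla HCT reporter cells with a stable beta-lactamase p53 reporter; series mostly up to about 83 µM; nearly all actives have a fitted effect of over 30% in size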)
Method in brief: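 Viability counter-read: CellTiter-Glo luminescence (30 min, room temperature) in the same p53RE-bla plates. These plates had been exposed to compounds for 16 h at 37 C.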

[4] = qHTS assay for small molecules that induce genotoxicity in human embryonic kidney cells expressing luciferase-tagged ATAD5 - cell viability (AID 651634; calls by dose curve; also: nearly all actives have a fitted effect of over 25% in size)
Method in brief: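 Cells (HEK293T, luciferase-tagged ATAD5) are seeded at 2,000 per well, dosed with compound or DMSO vehicle, and incubated 15.5 hr at 37C and 5% CO2. CellTiter-Fluor is added for 30 min before fluorescence is measured.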

[5] = qHTS assay for small molecule disruptors of the mitochondrial membrane potential - cell viability (AID 720634; calls by dose curve;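 also: human HepG2 liver cancer cells; series mostly up to about 83 µM; nearly all actives have a fitted effect of over 20% in size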)
Method in brief: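 Cytotoxicity was measured by ATP quantitation in HepG2 wells that had first been treated with compound for 1 hr and stained with m-MPI dye; CellTiter-Glo incubation was 30 min at room temperature.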

[6] = qHTS assay to test for compound auto fluorescence at 590 nm (red) in HepG2 cells (AID 720674)
Method in brief: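 Red autofluorescence (Ex/Em 540/590 nm, Rose Bengal sodium equivalents) was measured in HepG2 cells, 2,000 per well in MEM plus 10% FBS, plated overnight at 37 C. Readings were taken 1 hr after adding 23 nL compound or DMSO, at 37 C and 5% CO2.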

[7] = qHTS assay to test for compound auto fluorescence at 535 nm (green) in HepG2 cells (AID 720675)
[8] = qHTS assay to test for compound auto fluorescence at 460 nm (blue) in HEK293 cells (AID 720678)
Method in brief: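 HEK293 cells (2,000 per well, medium with 10% dialyzed FBS) attached for 4-5 hr at 37C, then received compound and stood overnight at 37C, 5% CO2. Blue fluorescence was read at Ex/Em 405/460 nm and expressed relative to triamterene.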

[9] = qHTS assay to test for compound auto fluorescence at 590 nm (red) in HEK293 cells (AID 720679)
Method in brief: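 HEK293 cells (2,000/well, medium with 10% dialyzed FBS) attached for 4-5 hr at 37C, received 23 nL compound and were incubated overnight at 37C, 5% CO2. Red fluorescence was then read at 540/590nm Ex/Em, referenced to Rose Bengal sodium.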

[10] = qHTS assay for small molecule disruptors of the mitochondrial membrane potential (AID 720635)
Method in brief: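 Mitochondrial membrane potential tracked with Mito-MPS dye, red aggregates (ex 540/em 590 nm) against green monomers (ex 490/em 535 nm). Compound treatment 1 hr at 37C, dye 30 min in HepG2.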
% is scaled to controls: 0 for no effect and ±100 for the full control effect.

CCC(C)(C)C
inactive: Potency [1] | Potency [2] | outcome [3] | outcome [4] | outcome [5] | outcome [6] | outcome [7] | outcome [8] | outcome [9]

Cc1nc2ccc(Cl)cc2[nH]1
inactive: Potency [1] | Potency [2] | outcome [3] | outcome [5] | Potency [10] | outcome [6] | outcome [7] | outcome [8] | outcome [9]

CCCCOCCCC
inactive: Potency [1] | Potency [2] | outcome [3] | outcome [4] | outcome [5] | outcome [6] | outcome [7] | outcome [8] | outcome [9]

CC/C=C\CCOC(=O)c1ccccc1
inactive: Potency [1] | Potency [2] | outcome [3] | outcome [4] | Potency [10] | outcome [6] | outcome [7] | outcome [8] | outcome [9]

O=C(O)CCCCCCCCCC(=O)O
inactive: Potency [1] | Potency [2] | outcome [3] | outcome [4] | outcome [6] | outcome [7] | outcome [8] | outcome [9]

CCCOc1ccc(C(=O)OCCN(CC)CC)cc1N
inactive: Potency [1] | Potency [2] | outcome [3] | outcome [4] | Potency [10] | outcome [6] | outcome [7] | outcome [8] | outcome [9]

C[C@]12C=CC(=O)C=C1[C@@H](F)C[C@@H]1[C@@H]2[C@@H](O)C[C@@]2(C)[C@H]1CC[C@]2(O)C(=O)CO
inactive: Potency [1] | Potency [2] | outcome [3] | outcome [4] | Potency [10] | outcome [6] | outcome [7] | outcome [8] | outcome [9]

Cc1cc(C)c(C)c(C)c1
inactive: Potency [1] | Potency [2] | outcome [3] | outcome [4] | outcome [5] | outcome [6] | outcome [7] | outcome [9]

CC(C)(C)C(=O)CC(=O)C(C)(C)C
inactive: Potency [1] | Potency [2] | outcome [3] | outcome [4] | outcome [5] | outcome [6] | outcome [7] | outcome [9]

CC1(C)CC(N)CC(C)(C)N1
inactive: Potency [1] | Potency [2] | outcome [3] | outcome [4] | outcome [5] | outcome [6] | outcome [7] | outcome [9]

COc1ccc(Cl)cc1C
inactive: Potency [1] | Potency [2] | outcome [3] | outcome [5] | Potency [10] | outcome [6] | outcome [7] | outcome [8] | outcome [9]

C/C=C(\C)C=O
inactive: Potency [1] | Potency [2] | outcome [3] | outcome [4] | outcome [6] | outcome [7] | outcome [8] | outcome [9]

C/C(Cl)=C/CCl
inactive: Potency [1] | Potency [2] | outcome [3] | outcome [4] | Potency [10] | outcome [6] | outcome [7] | outcome [9]

O=C1Nc2ccccc2C1=O
inactive: Potency [1] | Potency [2] | outcome [3] | outcome [4] | outcome [5] | outcome [6] | outcome [7] | outcome [9]

CC(C)C[P+](C)(CC(C)C)CC(C)C
inactive: Potency [1] | Potency [2] | outcome [3] | outcome [4] | outcome [6] | outcome [7] | outcome [8] | outcome [9]

CC(C)(O)CCCC1=CCC(C=O)CC1 (stereo not drawn)
inactive: Potency [1] | Potency [2] | outcome [3] | outcome [4] | outcome [6] | outcome [7] | outcome [8] | outcome [9]

C=CCn1cc[n+](C)c1
inactive: Potency [1] | Potency [2] | outcome [3] | outcome [4] | Potency [10] | outcome [6] | outcome [7] | outcome [8] | outcome [9]

CC(C)(C)NCC(O)COc1cccc2c1CCC(=O)N2 (stereo not drawn)
inactive: Potency [1] | Potency [2] | outcome [3] | outcome [4] | outcome [5] | fluorescence, relative to Rose Bengal [6] -0.0368% [at 18.6 µM] | fluorescence, % of fluorescein control [7] -0.225% [at 18.6 µM] | fluorescence, % of fluorescent control [9] 0.0747% [at 18.6 µM]

O=Cc1ccc(C(=O)O)cc1
inactive: Potency [1] | Potency [2] | outcome [3] | outcome [4] | Potency [10] | outcome [6] | outcome [7] | outcome [8] | outcome [9]

Cc1ccc(S(=O)(=O)NC(=O)NN2CC3CCCC3C2)cc1 (stereo not drawn)
inactive: Potency [1] | Potency [2] | outcome [3] | outcome [4] | fluorescence, relative to Rose Bengal [6] 0.0207% [at 18.6 µM] | fluorescence, % of fluorescein control [7] 0.0063% [at 18.6 µM] | fluorescence, % of triamterene [8] -0.0452% [at 18.6 µM] | fluorescence, % of fluorescent control [9] -0.0362% [at 18.6 µM]

CCN1CCN(C(=O)N[C@@H](C(=O)N[C@@H]2C(=O)N3C(C(=O)O)=C(CSc4nnnn4C)CS[C@H]23)c2ccc(O)cc2)C(=O)C1=O
inactive: Potency [1] | Potency [2] | outcome [3] | outcome [4] | outcome [5] | outcome [6] | outcome [7] | outcome [8] | outcome [9]

CN(C)c1cc(NC(=O)CNC(C)(C)C)c(O)c2c1C[C@H]1C[C@H]3[C@H](N(C)C)C(=O)C(C(N)=O)=C(O)[C@@]3(O)C(=O)C1=C2O
inactive: Potency [1] | Potency [2] | outcome [3] | outcome [4] | outcome [5] | outcome [6] | outcome [7] | outcome [9]

CC[N+](C)(CC)CC
inactive: Potency [1] | Potency [2] | outcome [3] | outcome [4] | outcome [6] | outcome [7] | outcome [8] | outcome [9]

CN(C)CCC[C@@]1(c2ccc(F)cc2)OCc2cc(C#N)ccc21
inactive: Potency [1] | Potency [2] | outcome [3] | outcome [4] | outcome [6] | outcome [7] | outcome [9]

CC(C)CC(=O)N[C@H](C(=O)N[C@H](C(=O)N[C@@H](CC(C)C)[C@@H](O)CC(=O)N[C@@H](C)C(=O)N[C@@H](CC(C)C)[C@@H](O)CC(=O)O)C(C)C)C(C)C (Isovaleryl-VV[Sta]A[Sta]-OH)
inactive: Potency [1] | Potency [2] | outcome [3] | outcome [4] | Potency [10] | outcome [6] | outcome [7] | outcome [8] | outcome [9]

CCc1ncc(C)[nH]1
inactive: Potency [1] | Potency [2] | outcome [3] | outcome [4] | outcome [5] | outcome [6] | outcome [7] | outcome [8] | outcome [9]

CCCCCCCCCCCC(C)=O
inactive: Potency [1] | Potency [2] | outcome [3] | outcome [4] | Potency [10] | outcome [6] | outcome [7] | outcome [8] | outcome [9]
